The nature of assay [1]: NCI Yeast Anticancer Drug Screen. Data for the rad50 strain (AID 155).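 Note: 0% = growth of vehicle-only cultures of the same strain.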 The following applies: S. cerevisiae rad50 strain growth inhibition; at 50.0 µM; stronger effect = higher value. The method in brief:
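Vehicle-treated cultures provide the reference for the growth inhibition reported for compound-exposed, repair-deficient yeast.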

A short description of assay [2]: NCI Yeast Anticancer Drug Screen. Data for the mec2-1 strain (AID 157). The following applies: S. cerevisiae mec2-1 strain, at 50.0 µM, stronger effect = higher value. The gist of the method:
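Compounds were applied to mec2-1 yeast cells. Their growth was then compared with that of vehicle-treated cultures to give growth inhibition.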

Assay [3] in a line: NCI Yeast Anticancer Drug Screen. Data for the sgs1 mgt1 strain (AID 161).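 Note: 0% = growth of cultures given vehicle only.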 The following applies: S. cerevisiae sgs1 mgt1 strain, at 50.0 µM, stronger effect = higher value. The gist of the method:
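Percent growth inhibition was derived by comparing compound-exposed mutant yeast with vehicle-exposed cultures. The strain carries alterations in DNA damage repair.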

Assay [4] can be described thus: NCI Yeast Anticancer Drug Screen. Data for the cln2 rad14 strain (AID 165).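 Note: 0% = growth equal to vehicle treated cultures.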 Particulars: S. cerevisiae cln2 rad14 strain, at 50.0 µM, stronger effect = higher value. The gist of the method: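 Strain: cln2 rad14 yeast, altered in cell cycle control and DNA damage repair. Read-out: growth inhibition vs vehicle.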
Assay [5] can be described thus: NCI Yeast Anticancer Drug Screen. Data for the bub3 strain (AID 167). Particulars: S. cerevisiae bub3 mutant strain, at 50.0 µM, stronger effect = higher value. The method in brief:
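Mutant yeast screening strain plus compound; vehicle-treated cultures serve as the 0% inhibition reference.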

Assay [6] can be described thus: NCI Yeast Anticancer Drug Screen. Data for the mlh1 rad18 strain (AID 175). The following applies: S. cerevisiae mlh1 rad18 strain growth inhibition; at 50.0 µM; stronger effect = higher value. The method in brief:
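A repair-deficient yeast strain is exposed to test compound, and growth is scored relative to vehicle-treated controls.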

Structures are written as SMILES. The panel holds about 79,000 compounds, 15% with a hit somewhere; the sample as a whole holds those more often. Unmarked numbers belong to inactive results. Calls of active or inactive are those of the source. Cut-off read from the data, not from the text of the source: active = growth inhibition above about 70%; inactive = the rest.

For `Cc1ccc(NC(=O)c2ccccc2)cc1`, the growth inhibition in assay [1] is 3.75%; in assay [2] it was 4.7%; in assay [3], -2.55%; in assay [4], -16%; in assay [5], 2.05%; in assay [6] it was -0.3%.
In the case of `CN(C)C(=O)c1ccc[n+](CC(=O)NCc2ccccc2)c1`, the growth inhibition in assay [1] was 5.45%; in assay [2] it was -7.35%; in assay [3], -3.4%; in assay [4], 18.8%; in assay [5], 2.25%; in assay [6] it was 13.5%.
As for `O=C(CCCCC(=O)OC1CCCCC1)OC1CCCCC1`, the growth inhibition in assay [1] was -4.95%; in assay [2], 3.65%; in assay [3] it was -6.45%; in assay [4], -60.3%; in assay [5], -1.05%; in assay [6], 10.8%.
For the compound `COc1ccc(OC)c(CCCCC(N)=O)c1`, the growth inhibition is -19.8% in assay [1]; -8.2% in assay [2]; 7.3% in assay [3]; 1.4% in assay [4]; 0.5% in assay [5]; -9.55% in assay [6].
As to `O=Nc1ccc(O)cc1Cc1ccccc1`, the growth inhibition is -10.4% in assay [1]; -5.95% in assay [2]; -19.8% in assay [3]; -5.3% in assay [4]; 5.1% in assay [5]; -1.5% in assay [6].
For `Cc1ccc(CSCc2c(CSCc3ccc(C)cc3)c(CSCc3ccc(C)cc3)c(CSCc3ccc(C)cc3)c(CSCc3ccc(C)cc3)c2CSCc2ccc(C)cc2)cc1`, the growth inhibition in assay [1] was -6%; in assay [2], 0.9%; in assay [3], 5.8%; in assay [4], 29.8%; in assay [5], 1.75%; in assay [6], 6.85%.
On to `CCCCCNC(=O)Nc1cccc(Cl)c1C`, for which the growth inhibition in assay [1] is -1.4%; in assay [2], 6.75%; in assay [3], 3.55%; in assay [4], 11.4%; in assay [5], 16.6%; in assay [6], -20.6%.
For `COc1ccc(C2OCC(COC(C)=O)O2)cc1OC` (stereo not given), the growth inhibition in assay [1] is -11%; in assay [2], 6.4%; in assay [3], 1.2%; in assay [4], -17.9%; in assay [5], 26.5%; in assay [6] it was 10.4%.
Take `Nc1nnc2c(=O)[nH]cnc2n1`: the growth inhibition in assay [1] was 2.25%; in assay [2], -8.8%; in assay [3], -29.2%; in assay [4], -14.4%; in assay [5], -12.2%; in assay [6], -7.35%.
Consider `CCO/C=N/n1c(C(=O)NCCCOC)nc2ccccc2c1=O`, for which the growth inhibition was -6.25% in assay [1]; -20.3% in assay [2]; 7.4% in assay [3]; -5.6% in assay [4]; 4.9% in assay [5]; 1.75% in assay [6].
Take `CCCc1c(C(=O)O)c(-c2cccc3ccccc23)c(CCC)c2c1-c1cccc3cccc-2c13`: the growth inhibition in assay [1] was 54.5%; in assay [2], 35%; in assay [3], 76% (active); in assay [4], 71.2% (active); in assay [5], 30.2%; in assay [6] it was 73.5% (active).
As for `Cc1ccc(S(=O)(=O)OCC2(COS(=O)(=O)c3ccc(C)cc3)CCC2)cc1`, the growth inhibition in assay [1] was -7.8%; in assay [2] it was -7.75%; in assay [3], 0.25%; in assay [4], -8.95%; in assay [5], 16%; in assay [6], -15%.
Consider `COc1ccc(NC(=O)C(=O)Cc2nc3ccc(C(=O)c4ccccc4)cc3[nH]c2=O)c([N+](=O)[O-])c1`, for which the growth inhibition in assay [1] is 36%; in assay [2], 2.65%; in assay [3] it was 12.7%; in assay [4], 19.1%; in assay [5], 11.8%; in assay [6], 22.6%.
In the case of `Nc1ncnc2c1ncn2CCCCCO`, the growth inhibition in assay [1] was 5.15%; in assay [2], 49.7%; in assay [3], 13.7%; in assay [4] it was 7.35%; in assay [5] it was 3.45%; in assay [6], 13.3%.
`C=C(C)[C@@H]1CC[C@@H]2C(=CC[C@]3(C)C([C@H](C)CC/C=C(/C)C(=O)O)CC[C@@]23C)[C@@]1(C)CCC(=O)O` (stereo not given in full): the growth inhibition in assay [1] was 15.6%; in assay [2], -4.95%; in assay [3], -0.85%; in assay [4], 14.4%; in assay [5], 4.05%; in assay [6], -63.2%.
Turning to `COc1ccc2c(c1)C1(C)CCC(=O)C(C)=C1CC2` (stereo not given), the growth inhibition was 17.9% in assay [1]; -3.95% in assay [2]; 22.9% in assay [3]; 7.75% in assay [4]; 14.8% in assay [5]; 14.4% in assay [6].
In the case of `c1ccc(CCc2ccnc3ccccc23)cc1`, the growth inhibition is 8.15% in assay [1]; 3.1% in assay [2]; -2.9% in assay [3]; 1.6% in assay [4]; 9.15% in assay [5]; 5.55% in assay [6].
For the compound `CCC1C(=O)OCc2c1cc1n(c2=O)C(CC)c2c-1nc1ccccc1c2Cl` (stereo not given), the growth inhibition was 57.4% in assay [1]; 14.6% in assay [2]; 8.15% in assay [3]; -28.3% in assay [4]; -2.95% in assay [5]; 4.55% in assay [6].
Regarding `CCOC(=O)COc1ccc(Cl)cc1CCl`, the growth inhibition in assay [1] was 3.2%; in assay [2], 6.4%; in assay [3], -10.4%; in assay [4] it was -10.9%; in assay [5] it was 21.9%; in assay [6] it was 1.65%.
On to `O=C(O)CCc1ccccc1C(=O)O`, for which the growth inhibition in assay [1] was 19.6%; in assay [2], -19.6%; in assay [3] it was -2%; in assay [4], -9.8%; in assay [5] it was -10.1%; in assay [6] it was 9.5%.

Source of the values: PubChem BioAssay (NCI).
